From PubChem BioAssay (EPA / NIEHS) come the findings set out here.

For assay [1], the target named is Oxysterols receptor LXR-beta (Homo sapiens) (UniProt P55055). Nature of the assay: ATG_LXRb_TRANS: Attagene TRANS-FACTORIAL HepG2 Assay for human Liver X Receptor beta (LXRb) (AID 2282981). The settings on record: HepG2 Attagene TRANS GAL4-LXRb reporter, mRNA. In outline: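 Liver-derived HepG2 cells transfected with Gal4-responsive reporters were dosed for 24 h. Activation was scored as rise in reporter mRNA, by RT-PCR and capillary electrophoresis, above DMSO baseline.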

The target of assay [2] is Hepatocyte nuclear factor 4-alpha (Homo sapiens) (UniProt P41235). Briefly: ATG_HNF4a_TRANS: Attagene TRANS-FACTORIAL HepG2 Assay for human Hepatocyte Nuclear Factor 4 alpha (HNF4a) (AID 2282982). The settings on record: HepG2 HNF4a transactivation reporter, mRNA readout. In outline: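 Using HepG2 liver cells transfected with GAL4-UAS reporter units, chemical-induced mRNA increases were assessed after 24 hours. Fluorescent RT-PCR fragments were separated by capillary electrophoresis and compared with DMSO negative controls.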

Assay [3] in a line: ATG_M_32_TRANS: Attagene TRANS-FACTORIAL HepG2 Assay for M32 Transcription Factor (Internal Marker) (AID 2282984).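 Further: transcript level of a background control reporter unit measured by RT-PCR and capillary electrophoresis.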 The conditions noted are these: HepG2 Attagene TRANS M32 internal marker reporter. In outline:
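Fluorescence-detected mRNA induction, HepG2 liver cells, 24 h after dosing. Multiple GAL4-UAS reporter units introduced by transient transfection; background-control endpoint analysed for gain of signal against DMSO.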

The target in assay [4] is Nuclear receptor subfamily 4 group A member 2 (Homo sapiens) (UniProt P43354). Briefly: ATG_NURR1_TRANS: Attagene TRANS-FACTORIAL HepG2 Assay for human Nuclear Receptor Related Protein 1 (NURR1) (AID 2282985). The settings on record: HepG2 Attagene TRANS reporter, mRNA readout. In outline: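 Chimeric NR-Gal4 proteins were expressed in human HepG2 cells bearing GAL4-UAS reporter units, and induced reporter mRNA was quantified 24 h post-dosing by RT-PCR and capillary electrophoresis.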

In assay [5] the target is Transcriptional activator Myb (Homo sapiens) (UniProt P10242). Nature of the assay: ATG_Myb_CIS: Attagene CIS-FACTORIAL HepG2 Assay for human Myeloblastosis (Myb) Proto-Oncogene Transcription Factor (AID 2282986; active means hit-call score of the fitted dose curve at least 0.9, where 1 is the maximum; inactive means score below 0.9). The settings on record: HepG2 Attagene CIS-FACTORIAL Myb reporter transcription; actives raise or lower the signal. The gist of the method:
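Steps: transfect HepG2 with cis-regulated reporter units; dose with chemical for 24 h; isolate RNA, reverse-transcribe, PCR-amplify and FAM-label reporter sequences; digest with HpaI; resolve by capillary electrophoresis. Activity fitted in both directions relative to DMSO.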

Assay [6] concerns the target Nuclear respiratory factor 1 (Homo sapiens) (UniProt Q16656). Nature of the assay: ATG_NRF1_CIS: Attagene CIS-FACTORIAL HepG2 Assay for human Nuclear Respiratory Factor 1 (NRF1) Orphan Gene (AID 2282987; active means hit-call score of the fitted dose curve at least 0.9, where 1 is the maximum; inactive means score below 0.9). The settings on record: HepG2 NRF1 cis-element reporter, Attagene multiplex; actives raise or lower the signal. In outline:
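Fluorescence intensity of labelled reporter cDNA fragments, resolved by capillary electrophoresis, served as readout for NRF1 cis-element activity. Transiently transfected HepG2 cells were dosed for 24 hours; activity in either direction was fitted against DMSO negative control.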

Assay [7] concerns the target Oxysterols receptor LXR-alpha (Homo sapiens) (UniProt Q13133). Briefly: ATG_LXRa_TRANS: Attagene TRANS-FACTORIAL HepG2 Assay for human Liver X Receptor alpha (LXRa) (AID 2282980). The conditions noted are these: HepG2 Attagene TRANS reporter, LXRa transactivation. In outline: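 Chemical-induced reporter mRNA measured by RT-PCR with fluorescent labelling and capillary electrophoresis after 24 h dosing of transiently transfected HepG2 cells expressing exogenous NR-Gal4 chimeras; increases scored against DMSO baseline.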

Assay [8] is described as follows: ATG_M_06_TRANS: Attagene TRANS-FACTORIAL HepG2 Assay for M06 Transcription Factor (Internal Marker) (AID 2282983).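 Further: reporter transcript level by RT-PCR then capillary electrophoresis fluorescence.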 The settings on record: HepG2 Attagene TRANS M06 internal marker reporter. The gist of the method:
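Background-control reporter readout: after 24 h chemical exposure of transiently transfected HepG2 (GAL4-UAS reporter units), mRNA quantified by RT-PCR with fluorescent labeling and capillary electrophoresis. Gain-of-signal fitting against DMSO baseline.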

Records with an inconclusive call do not appear. Activity calls are given as the source filed them. How the source made its calls, unless noted: active means hit-call score of the fitted dose curve at least 0.9, where 1 is the maximum; inconclusive means response in the unintended direction; inactive means score below 0.9.

Sequence of Oxysterols receptor LXR-alpha (Homo sapiens) (Q13133 whole entry, looked up, the tested form may be a part): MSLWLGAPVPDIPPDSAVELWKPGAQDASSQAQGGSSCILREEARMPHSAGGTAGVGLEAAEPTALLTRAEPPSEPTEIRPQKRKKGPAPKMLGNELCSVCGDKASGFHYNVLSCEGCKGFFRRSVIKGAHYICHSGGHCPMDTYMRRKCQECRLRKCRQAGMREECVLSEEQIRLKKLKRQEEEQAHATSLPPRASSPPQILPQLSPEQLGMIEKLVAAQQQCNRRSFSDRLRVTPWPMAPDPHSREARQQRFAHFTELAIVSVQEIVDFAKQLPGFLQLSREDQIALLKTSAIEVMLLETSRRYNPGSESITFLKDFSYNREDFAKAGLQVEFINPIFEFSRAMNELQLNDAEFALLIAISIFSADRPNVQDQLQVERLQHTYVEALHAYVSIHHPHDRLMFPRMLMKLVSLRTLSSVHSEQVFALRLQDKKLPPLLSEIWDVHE
Sequence of Nuclear respiratory factor 1 (Homo sapiens) (Q16656 whole entry, looked up, the tested form may be a part): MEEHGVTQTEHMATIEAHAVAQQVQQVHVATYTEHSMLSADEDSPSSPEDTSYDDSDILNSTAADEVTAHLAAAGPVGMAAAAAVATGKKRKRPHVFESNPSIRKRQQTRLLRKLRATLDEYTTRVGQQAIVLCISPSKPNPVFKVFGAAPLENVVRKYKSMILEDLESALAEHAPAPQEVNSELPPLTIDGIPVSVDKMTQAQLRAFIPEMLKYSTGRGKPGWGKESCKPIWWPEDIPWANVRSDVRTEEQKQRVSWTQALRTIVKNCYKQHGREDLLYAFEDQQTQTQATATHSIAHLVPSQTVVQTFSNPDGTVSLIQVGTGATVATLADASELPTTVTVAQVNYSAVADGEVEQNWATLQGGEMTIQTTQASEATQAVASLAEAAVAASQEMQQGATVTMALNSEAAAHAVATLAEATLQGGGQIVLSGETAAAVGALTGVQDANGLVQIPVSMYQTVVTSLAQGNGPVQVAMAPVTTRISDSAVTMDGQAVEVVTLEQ
Sequence of Oxysterols receptor LXR-beta (Homo sapiens) (P55055 whole entry, looked up, the tested form may be a part): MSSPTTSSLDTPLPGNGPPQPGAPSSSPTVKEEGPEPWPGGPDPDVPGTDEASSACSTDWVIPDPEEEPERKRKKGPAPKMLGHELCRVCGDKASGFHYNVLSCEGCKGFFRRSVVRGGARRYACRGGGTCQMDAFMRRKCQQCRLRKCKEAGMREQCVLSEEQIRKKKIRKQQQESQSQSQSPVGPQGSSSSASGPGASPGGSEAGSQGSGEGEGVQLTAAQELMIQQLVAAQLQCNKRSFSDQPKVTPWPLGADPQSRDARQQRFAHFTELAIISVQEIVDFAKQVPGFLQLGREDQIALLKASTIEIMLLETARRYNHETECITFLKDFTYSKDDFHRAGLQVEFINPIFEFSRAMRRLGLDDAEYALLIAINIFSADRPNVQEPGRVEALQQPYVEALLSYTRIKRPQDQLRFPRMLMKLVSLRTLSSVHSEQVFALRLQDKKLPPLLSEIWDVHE
Sequence of Transcriptional activator Myb (Homo sapiens) (P10242 whole entry, looked up): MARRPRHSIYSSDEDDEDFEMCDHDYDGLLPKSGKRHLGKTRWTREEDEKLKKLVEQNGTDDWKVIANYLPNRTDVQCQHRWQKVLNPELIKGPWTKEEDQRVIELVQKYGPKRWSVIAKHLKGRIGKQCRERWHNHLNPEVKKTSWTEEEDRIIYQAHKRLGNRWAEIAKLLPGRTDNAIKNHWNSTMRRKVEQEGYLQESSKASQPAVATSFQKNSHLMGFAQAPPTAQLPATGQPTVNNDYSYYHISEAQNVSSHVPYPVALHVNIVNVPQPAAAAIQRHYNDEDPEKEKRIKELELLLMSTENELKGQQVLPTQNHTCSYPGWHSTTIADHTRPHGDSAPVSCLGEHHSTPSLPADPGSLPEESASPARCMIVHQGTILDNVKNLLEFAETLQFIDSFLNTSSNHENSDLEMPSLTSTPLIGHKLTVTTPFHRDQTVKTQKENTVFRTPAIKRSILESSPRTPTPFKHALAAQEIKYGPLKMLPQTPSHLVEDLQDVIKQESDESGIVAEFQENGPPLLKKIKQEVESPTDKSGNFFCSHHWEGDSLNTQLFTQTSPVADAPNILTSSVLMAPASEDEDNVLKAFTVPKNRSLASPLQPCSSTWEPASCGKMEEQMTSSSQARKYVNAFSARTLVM
Sequence of Hepatocyte nuclear factor 4-alpha (Homo sapiens) (P41235 whole entry, looked up, the tested form may be a part): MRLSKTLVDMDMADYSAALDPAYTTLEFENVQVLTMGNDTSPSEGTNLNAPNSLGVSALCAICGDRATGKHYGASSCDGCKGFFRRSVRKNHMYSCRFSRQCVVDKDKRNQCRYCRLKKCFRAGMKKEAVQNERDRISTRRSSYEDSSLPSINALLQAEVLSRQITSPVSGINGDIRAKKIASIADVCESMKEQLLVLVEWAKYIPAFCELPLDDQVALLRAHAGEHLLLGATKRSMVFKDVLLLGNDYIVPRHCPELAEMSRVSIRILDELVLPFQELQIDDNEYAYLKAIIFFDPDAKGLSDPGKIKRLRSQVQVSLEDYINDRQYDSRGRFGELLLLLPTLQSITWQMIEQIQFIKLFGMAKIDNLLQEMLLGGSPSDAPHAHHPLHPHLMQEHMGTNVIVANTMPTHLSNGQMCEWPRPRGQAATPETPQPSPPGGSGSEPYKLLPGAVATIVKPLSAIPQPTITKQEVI
Sequence of Nuclear receptor subfamily 4 group A member 2 (Homo sapiens) (P43354 whole entry, looked up, the tested form may be a part): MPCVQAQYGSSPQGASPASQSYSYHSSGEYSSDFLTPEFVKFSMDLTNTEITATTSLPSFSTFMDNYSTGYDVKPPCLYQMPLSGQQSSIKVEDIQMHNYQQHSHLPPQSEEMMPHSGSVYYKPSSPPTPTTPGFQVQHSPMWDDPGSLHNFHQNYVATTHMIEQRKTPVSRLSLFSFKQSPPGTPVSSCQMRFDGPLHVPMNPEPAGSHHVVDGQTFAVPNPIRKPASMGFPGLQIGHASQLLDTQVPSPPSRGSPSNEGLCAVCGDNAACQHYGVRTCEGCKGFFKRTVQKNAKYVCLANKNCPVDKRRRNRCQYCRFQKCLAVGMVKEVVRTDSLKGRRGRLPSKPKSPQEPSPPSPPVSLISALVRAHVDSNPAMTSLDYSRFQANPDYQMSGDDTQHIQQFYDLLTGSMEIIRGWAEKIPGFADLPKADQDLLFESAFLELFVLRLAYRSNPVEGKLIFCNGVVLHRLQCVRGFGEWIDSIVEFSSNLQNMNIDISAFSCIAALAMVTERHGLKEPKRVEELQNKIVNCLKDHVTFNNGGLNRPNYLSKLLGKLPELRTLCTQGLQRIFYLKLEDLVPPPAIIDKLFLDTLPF

As to `N#[N+]c1ccc2c(S(=O)(=O)[O-])cccc2c1O`, the call in assay [1], in assay [2], in assay [3], in assay [4], in assay [5] and in assay [6] was inactive.
Take `CCOCC(=O)O`: the outcome in assay [7] and in assay [6] was inactive.
On to `O=C1CCCC(=O)O1`, for which the compound was classed as inactive in assay [1], in assay [2], in assay [8], in assay [3], in assay [5] and in assay [6].
In the case of `CN1C(=O)N(C)C(O)C1O` (centres undefined), the call in assay [7], in assay [5] and in assay [6] was inactive.
Regarding `Cc1cccc(C(=O)O)c1`, the result in assay [1], in assay [8], in assay [3] and in assay [6] was inactive.
As for `O=C(O)c1ccccc1Nc1cccc(C(F)(F)F)c1`, the call in assay [1], in assay [8], in assay [3], in assay [5] and in assay [6] was inactive.
With `O=C(OCC1CCC2OC2C1)C1CCC2OC2C1` (centres undefined), the result in assay [1], in assay [8], in assay [4], in assay [5] and in assay [6] was inactive.
In the case of `CCN(CC#N)c1cccc(C)c1`, the compound was classed as inactive in assay [1], in assay [8], in assay [3], in assay [4], in assay [5] and in assay [6].
`CC(C)(C)C(=O)CCc1ccc(Cl)cc1`: the compound was classed as inactive in assay [1], in assay [8], in assay [3], in assay [4] and in assay [6].
On to `O=S1(=O)OC(c2ccc(O)cc2)(c2ccc(O)cc2)c2ccccc21`, for which the result in assay [1], in assay [2], in assay [4] and in assay [6] was inactive.
Regarding `Cc1cc(C)c(C)c(C)c1`, the call in assay [1], in assay [2], in assay [8], in assay [3], in assay [5] and in assay [6] was inactive.
On to `O=c1c2ccccc2nnn1CCl`, for which the result in assay [1], in assay [2], in assay [3], in assay [5] and in assay [6] was inactive.
For the compound `O=C(O)c1cc2ccccc2nc1C(=O)O`, the compound was called inactive in assay [1], in assay [2], in assay [8], in assay [4], in assay [5] and in assay [6].
Consider `C=C(C)[C@H]1CC=C(C)CC1`, for which the call in assay [1], in assay [8], in assay [4], in assay [5] and in assay [6] was inactive.
For the compound `OCCN(CCO)c1ccccc1`, the outcome in assay [1], in assay [8], in assay [5] and in assay [6] was inactive.
Regarding `COC(=O)/C=C/C(C)=C\C=C\C(C)=C\C=C\C=C(C)\C=C\C=C(C)\C=C\C(=O)O`, the compound was classed as inactive in assay [1], in assay [8], in assay [3], in assay [5] and in assay [6].
Take `Cc1ccc(C(C)(C)C)cc1`: the outcome in assay [1], in assay [3], in assay [4], in assay [5] and in assay [6] was inactive.
For `c1ccc(CNCc2ccccc2)cc1`, the call in assay [1], in assay [8], in assay [5] and in assay [6] was inactive.
Turning to `CCOc1ccc(N)c([N+](=O)[O-])c1`, the outcome in assay [1], in assay [2], in assay [4], in assay [5] and in assay [6] was inactive.
`C=CC(=O)OCCOC(=O)C=C`: the outcome in assay [1], in assay [2], in assay [8], in assay [3] and in assay [6] was inactive.
For the compound `O=S(=O)(O)CC(O)CCl` (centres undefined), the compound was classed as inactive in assay [1], in assay [2], in assay [8], in assay [3], in assay [5] and in assay [6].
In the case of `CC(C)(c1cc(Br)c(OCCO)c(Br)c1)c1cc(Br)c(OCCO)c(Br)c1`, the call in assay [1], in assay [2], in assay [3] and in assay [5] was inactive. Moreover, the values for the half-maximal activity concentration (AC50) in assay [4] and in assay [6] were 21.5 µM (active) and 46.7 µM (active), respectively.
For `CCCCCCCC(C)=O`, the result in assay [1], in assay [2], in assay [8], in assay [3], in assay [5] and in assay [6] was inactive.
On to `N#CCc1ccc(Cl)cc1Cl`, for which the result in assay [1], in assay [2], in assay [8], in assay [3], in assay [5] and in assay [6] was inactive.
On to `COc1c2ccoc2cc2oc(=O)ccc12`, for which the call in assay [1], in assay [2], in assay [8], in assay [4], in assay [5] and in assay [6] was inactive.
Regarding `CC/C=C\CCOC(=O)CCCCC`, the result in assay [7], in assay [5] and in assay [6] was inactive.
As for `Cc1c(C)c([N+](=O)[O-])c(C(C)(C)C)c([N+](=O)[O-])c1C`, the compound was called inactive in assay [1], in assay [8], in assay [3], in assay [5] and in assay [6]. Moreover, the AC50 in assay [4] was 9.67 µM (active).
Regarding `Cc1ccc2oc(=O)ccc2c1`, the result in assay [1], in assay [2], in assay [3], in assay [4] and in assay [6] was inactive.
Take `CN(C)c1ccc(N=Nc2ccccc2C(=O)O)cc1`: the outcome in assay [1], in assay [3], in assay [4] and in assay [6] was inactive. In assay [5], the half-maximal activity concentration (AC50) was 25.3 µM (active).
`COC(=O)c1c(C)cc(O)c(C)c1O`: the result in assay [1], in assay [8], in assay [3], in assay [5] and in assay [6] was inactive.
With `C[C@]12C=CC(=O)C=C1CC[C@@H]1[C@@H]2[C@@H](O)C[C@@]2(C)[C@H]1CC[C@]2(O)C(=O)CO`, the result in assay [1], in assay [8], in assay [4], in assay [5] and in assay [6] was inactive.
On to `COc1ccc(NC(C)=O)cc1N`, for which the outcome in assay [1], in assay [8], in assay [4], in assay [5] and in assay [6] was inactive.
Turning to `O=CN1CCCCC1`, the outcome in assay [1], in assay [3], in assay [4], in assay [5] and in assay [6] was inactive.
Turning to `C[Si](C)(CCCN)O[Si](C)(C)CCCN`, the compound was called inactive in assay [1], in assay [3], in assay [5] and in assay [6].
